# According to the supplement of paper PMC11219838:
# Tested on: Caenorhabditis elegans L1 (N2)
# Test: survival and reproduction score of C. elegans L1 (0: 0-10 living worms, 1: 11-20, 2: 21-50, 3: >50, 4: overgrown) (score 0-4); higher = more worms, less nematicidal, active = 1 or less; extreme values may be limits of the assay
# Details: 60 µM; 6 days; temperature: 20 °C
# Summary of the method: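 Compound was pinned to a final 60 µM (0.6% v/v DMSO) into 96-well wells, each holding about 20 synchronized C. elegans N2 L1s and E. coli HB101 in liquid NGM. After 6 days of shaking at 200 rpm and 20 °C in sealed plates, the worms in each well were examined. The ordinal readout of survival and reproduction, based on living worms per well, was assessed under a dissection microscope. On this scale 0 meant 0–10 worms and 4 meant overgrown, starved wells, and two biological replicates were averaged.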
row,Compound,survival and reproduction score
1,COc1nc(C)ccc1-c1noc(-c2ccccc2C)n1,4 (inactive)
2,Cc1ccc(-c2noc(CSc3nc(C)cc(C)n3)n2)cc1,4 (inactive)
3,Cc1ccccc1OCc1nc(-c2cccs2)no1,1 (active)
4,COc1ccccc1CC(=O)Nc1ccc(-c2noc(-c3ccccc3C)n2)cc1,4 (inactive)
5,O=C(CSc1nnc(-c2ccccc2)o1)OCc1ccccc1,4 (inactive)
6,CC[C@H](C)[C@H]1O[C@]2(C=C[C@@H]1C)C[C@@H]1C[C@@H](C/C=C(\C)[C@@H](O[C@H]3C[C@H](OC)[C@@H](O[C@H]4C[C@H](OC)[C@@H](O)[C@H](C)O4)[C@H](C)O3)[C@@H](C)/C=C/C=C3\CO[C@@H]4[C@H](O)C(C)=C[C@@H](C(=O)O1)[C@]34O)O2.CO[C@H]1C[C@H](O[C@H]2[C@H](C)O[C@@H](O[C@@H]3/C(C)=C/C[C@@H]4C[C@@H](C[C@]5(C=C[C@H](C)[C@@H](C(C)C)O5)O4)OC(=O)[C@@H]4C=C(C)[C@@H](O)[C@H]5OC/C(=C\C=C\[C@@H]3C)[C@]54O)C[C@@H]2OC)O[C@@H](C)[C@@H]1O [abamectin],0 (active)
7,COc1ccc(-c2nnc(SCc3ccc(C#N)cc3)o2)cc1,4 (inactive)
8,Clc1ccc(SCc2nc(-c3ccccc3)no2)cc1,0 (active)
9,O=C(NCCc1ncc(C(F)(F)F)cc1Cl)c1ccccc1C(F)(F)F [fluopyram],0 (active)
10,CCOc1nc(-c2ccc(C)cc2)ccc1-c1noc(CC)n1,4 (inactive)
11,Cc1ccc(-c2noc(-c3ccco3)n2)s1,0 (active)
12,CC(C)Oc1ccc(-c2nc(-c3ccncc3)no2)cc1,0 (active)
13,O=C(CSc1nnc(-c2cccc(Br)c2)o1)NC1CCCCC1,4 (inactive)
14,CNC(=O)O/N=C(\SC)C(=O)N(C)C [oxamyl],4 (inactive)
15,COc1ccc(-c2nnc(SCC(=O)Nc3c(F)cc(F)cc3Br)o2)cc1,4 (inactive)
16,Cc1cccc(-c2noc(-c3ccc(C)cc3Cl)n2)c1,4 (inactive)
17,O=C(CSc1nnc(-c2ccc(Br)cc2)o1)Nc1nccs1,4 (inactive)
18,O=C(CSc1nnc(-c2ccccc2Cl)o1)NCc1ccco1,4 (inactive)
19,CCOc1ccccc1-c1nnc(SCC(=O)c2ccccc2)o1,4 (inactive)

row,Compound,survival and reproduction score
1,Fc1ccc(CSc2nnc(-c3ccccn3)o2)cc1,4 (inactive)
2,CCOc1cc(-c2nc(-c3ccccc3C)no2)cc(OCC)c1OCC,4 (inactive)
3,COc1cccc(-c2noc(CSc3ccccc3)n2)c1,4 (inactive)
4,FC(F)(F)c1cccc(-c2noc(-c3cccnc3)n2)c1,1 (active)
5,O=C(NC1CCCCC1)c1ccccc1-c1nc(-c2ccc(F)cc2)no1,4 (inactive)
6,O=C(CSc1nnc(-c2cccc(Cl)c2)o1)Nc1ccccc1,4 (inactive)
7,CCCC(=O)Nc1ccccc1-c1nc(-c2cccnc2)no1,4 (inactive)
8,COc1ccc(-c2noc(-c3cccc(Br)c3)n2)cc1,4 (inactive)
9,COc1ccccc1-c1nc(-c2ccc(Cl)cc2Cl)no1,4 (inactive)
10,Ic1ccc(CSc2nnc(-c3ccco3)o2)cc1,3.5 (inactive)
11,COc1ccc(-c2noc(-c3ccc(Cl)cc3)n2)cc1,3 (inactive)
12,Cc1ccc(-c2nnc(SCC(=O)Nc3ccccc3)o2)cc1,4 (inactive)
13,COc1cccc(-c2noc(COc3ccccc3Cl)n2)c1,4 (inactive)
14,CCc1ccc(OCc2nc(-c3cccc(OC)c3)no2)cc1,4 (inactive)
15,COc1ccccc1-c1nnc(SCC(=O)OCc2ccccc2)o1,4 (inactive)
16,Cc1ccc(OC(C)c2nc(-c3ccncc3)no2)cc1C (stereo not drawn),4 (inactive)
17,Clc1ccc(-c2nnc(SCc3ccccc3)o2)c(Cl)c1,4 (inactive)
18,CCOc1ccc(-c2nc(-c3ccccc3C)no2)cc1,4 (inactive)
19,COc1ccccc1-c1nnc(SCc2ccccc2C#N)o1,4 (inactive)
